Experimental data reported in PubChem BioAssay AID651871 (Sanford-Burnham Center for Chemical Genomics, 2012).
“And” between values parts separate entries of the source, which are not always exact repeats. Equal values may be shown once.

Test system: HL-1
Assay: cardiomyocyte survival under oxidative or metabolic stress – cell-based, panel, H9c2 and HL-1, ATP luminescence, set 2, SAR follow-up (AID 651871);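 further: cells exposed to stressor for 2 h before ATP readout; reference of the scale not given here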
Conditions: H9c2/HL-1 cardiomyocytes, 2-deoxyglucose stress, with 2-deoxyglucose, run 10, at 79 µM (top of the series)

SMILES	activity (protection/inhibition)
COc1ccc2c(c1OC)C(=O)N1c3ccccc3C(=O)N(Cc3cccc(Cl)c3Cl)C21 (stereo not drawn)	36.7% and -11.3%
COc1ccc2nc(-c3cc(OC)c(OC)c(OC)c3)cc(C(=O)NCC(=O)Nc3ccc(C(C)=O)cc3)c2c1	56%
CCOC(=O)c1cccc(NC(=O)CNC(=O)c2cc(-c3cc(OC)c(OC)c(OC)c3)nc3ccccc23)c1	98.6%
